Data: PubChem BioAssay (NCATS)
Results filed as inconclusive are left out. Entries that show only a call come without a potency. Active and inactive are the calls of the source. Calls follow the shape of the dose curve; as a rule, active = well fitted curve in the direction sought with a large enough effect; inconclusive = small, poorly fitted or top-dose-only effect, or another doubt; inactive = no such curve, though single readings can be large or run the other way.

Experiment: qHTS for differential inhibitors of proliferation of Plasmodium falciparum line HB3 (AID 1886);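 also: parasites grown with compound for 72 h before SYBR Green readout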
Conditions: Potency: Plasmodium falciparum HB3 proliferation inhibition; series mostly up to 28.7 µM
Potency is read from the fitted curve at half-maximal effect.

| Compound | Potency |
| --- | --- |
| NC/C=C\C(=O)O | inactive |
| COc1ccc2c(c1)CCC1C2CC[C@@]2(C)C1CC[C@@H]2NCCCCCCN1C(=O)C=CC1=O (some centres not stated) | inactive |
| O=[N+]([O-])c1cccc2c(Br)[nH]nc12 | inactive |
| CSC(=N)N | inactive |
| NCCC1CCCC(CCN)N1 (configuration not stated) | inactive |
| OC[C@H]1NC[C@@H](O)[C@@H]1O | inactive |
| O=C(O)[C@H]1NCCC[C@H]1C(=O)O | inactive |
| CC(C)NCC(O)COc1ccc(CC(N)=O)cc1 (configuration not stated) | inactive |
| CCN(CC)CCOC(=O)c1cc(Cl)c(N)cc1OC | inactive |
| CC(C)C[C@H](NC(=O)C1OC1C(=O)O)C(=O)NCCCCN=C(N)N (some centres not stated) | 2.51 µM (active) |
| OCC1NCC(O)C(O)C1O (configuration not stated) | inactive |
| C#CCn1c(=O)c2c(ncn2C)n(C)c1=O | inactive |
| O=C(O)C1=CCCNC1 | inactive |
| N=C(N)c1ccc(N)cc1 | inactive |
| C[C@@]1(C2CCCC2)Cc2cc(OCC(=O)O)c(Cl)c(Cl)c2C1=O | inactive |
| O=C(O)C1=CCNCC1 | inactive |
| CC[N+](CC)(CC)CC(=O)Nc1c(C)cccc1C | inactive |
| CC(=O)C(C)=O | inactive |
| CNc1cc(NS(=O)(=O)c2ccc(N)cc2)nc(NC)n1 | inactive |

| Compound | Potency |
| --- | --- |
| NC1(C(=O)O)CCCCC1 | inactive |
| CO/N=C(\C(=O)N[C@@H]1C(=O)N2C(C(=O)O)=C(CSc3nc(=O)c(O)nn3C)CSC12)c1csc(N)n1 (some centres not stated) | inactive |
| NCCS(=O)O | inactive |
| N[C@@H](Cc1ccc(O)c(I)c1)C(=O)O | inactive |
| O=C(O)CCC(=O)N1CCCC1C(=O)O (configuration not stated) | inactive |
| NCC(O)(CS(=O)(=O)O)c1ccc(Cl)cc1 (configuration not stated) | inactive |
| CC(C)(C)NCC(O)COc1cccc2[nH]c(=O)[nH]c12 (configuration not stated) | inactive |
| NC1CONC1=O (configuration not stated) | inactive |
| O=C(O)c1cccnc1C(=O)O | inactive |
| CCCCCCCCCCCCCCCCCCOC[C@H](COP(=O)([O-])OCC[N+](C)(C)C)OC | inactive |
| COc1ccc(-c2ccc(N)[n+](CCCC(=O)O)n2)cc1 | inactive |
| CC(N)=NCCCC[C@@H](N)C(=O)O | inactive |
| C=C(C)C1CC=C(C(=O)O)CC1 (configuration not stated) | inactive |
| CN[C@H](CC(=O)O)C(=O)O | inactive |
| C[C@@H](NCCc1ccc(O)cc1)[C@@H](O)c1ccc(O)cc1 | inactive |
| CNc1ncnc2c1ncn2[C@H]1C[C@H](OP(=O)(O)O)[C@@H](COP(=O)(O)O)O1 | inactive |
| COc1cc(CC(=O)O)ccc1O | inactive |
| NC1(C(=O)O)CCc2cc(C(=O)O)ccc21 (configuration not stated) | inactive |
